# Test results taken from PubChem BioAssay AID2221 (Broad Institute, 2009).
# Screen size: about 290,000 compounds; about 2,200 (0.76%) were called active. Cut-off read from the data, not from the text of the source: active = inhibition above about 30%; inconclusive = no clear call, values can overlap the other calls; inactive = below that. For the sample, actives were picked, then their nearest neighbours and some compounds at random.
# Target: Protein RecA (Mycobacterium tuberculosis (strain ATCC 25618 / H37Rv)) (UniProt P9WHJ3)
# Assay: Mtb RecA intein splicing inhibitors, primary screen, biochemical, fluorescence, HTS (AID 2221);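 note: 0% = vehicle wells and 100% = reference inhibitor control wells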
# Conditions: cell-free RecA intein splicing, active compounds read high, concentration not given here
# Sequence of Protein RecA (Mycobacterium tuberculosis (strain ATCC 25618 / H37Rv)) (P9WHJ3 whole entry, looked up): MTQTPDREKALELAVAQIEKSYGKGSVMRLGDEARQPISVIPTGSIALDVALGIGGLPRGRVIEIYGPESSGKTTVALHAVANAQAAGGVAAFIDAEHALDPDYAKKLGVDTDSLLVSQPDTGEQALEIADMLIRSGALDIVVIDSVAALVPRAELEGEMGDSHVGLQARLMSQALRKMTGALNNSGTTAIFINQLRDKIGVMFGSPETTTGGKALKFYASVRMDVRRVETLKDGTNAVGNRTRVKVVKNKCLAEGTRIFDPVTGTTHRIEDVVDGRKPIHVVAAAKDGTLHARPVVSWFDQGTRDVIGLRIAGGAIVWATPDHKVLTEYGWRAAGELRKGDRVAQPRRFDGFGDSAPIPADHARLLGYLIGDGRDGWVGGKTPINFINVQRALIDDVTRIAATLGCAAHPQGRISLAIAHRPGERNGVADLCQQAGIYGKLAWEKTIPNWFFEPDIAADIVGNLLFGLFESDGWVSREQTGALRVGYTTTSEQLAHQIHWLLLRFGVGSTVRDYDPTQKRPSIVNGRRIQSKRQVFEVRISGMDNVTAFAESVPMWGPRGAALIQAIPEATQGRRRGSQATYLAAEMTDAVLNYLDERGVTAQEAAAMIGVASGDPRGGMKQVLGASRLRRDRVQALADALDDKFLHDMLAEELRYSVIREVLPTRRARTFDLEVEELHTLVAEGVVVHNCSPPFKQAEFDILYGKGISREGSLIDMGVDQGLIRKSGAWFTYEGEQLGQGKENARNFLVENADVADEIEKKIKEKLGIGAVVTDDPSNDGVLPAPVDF
row,Compound,inhibition
1,Cc1ccc(S(=O)(=O)N(Cc2cccc([N+](=O)[O-])c2)C(=O)N2CCN(C)CC2)cc1,1.46% (inactive)
2,Cc1ccc(CNC(=O)CCN2C(=O)[C@@H]3Cc4ccccc4CN3C2=O)cc1,58% (active)
3,Cc1ccc(N(Cc2cc(=O)[nH]c3ccccc23)C(=O)CCl)cc1,69.5% (active)
4,CCOC(=O)c1c(C)[nH]c2c1-c1ccccc1C(=O)C2=O,97.6% (active)
5,CN(C)c1ccc(C=C2C(=O)OC3(CCCC3)OC2=O)cc1,-3.67% (inactive)
6,COc1cccc(/C=N/Nc2cc(C)nc(-c3ccccc3O)n2)c1O,38.8% (active)
7,CC(OC(=O)c1ccccc1OCc1ccc(Cl)cc1)C(N)=O (stereo not given),-4.29% (inactive)
8,CC(=O)n1c(C=Nc2ccccc2)c(O)c2ccccc21,-25.1% (inactive)
9,C=CCOc1ccc(/C=C2/C(=O)ON=C2C)cc1OCC,0.545% (inactive)
10,NC1=NN(c2cccc(C(=O)O)c2)C(=O)C1,83.8% (active)
11,CCOC(=O)c1c(-c2ccc(C)cc2)csc1/N=C(\C)C1=C(O)c2ccccc2C1=O,-0.167% (inactive)
12,CCOC(=O)N1CCC(NC(=O)COc2cc(=O)n(C)c3ccccc23)CC1,-3.15% (inactive)
13,Cc1cccc(OC(C)C(=O)N2CCc3ccccc3C2)c1 (stereo not given),0.662% (inactive)
14,O=C(Nc1ccc(F)cc1)C(=O)c1cn(CC(=O)N2CCOCC2)c2ccccc12,-4.57% (inactive)
15,COc1cccc(CCNC(=O)c2cccc(NC(=O)C3=C(C)OCCS3)c2)c1,-0.654% (inactive)
16,O=C(CCN1C(=O)[C@@H]2Cc3ccccc3CN2C1=O)NCc1ccccc1,-0.00645% (inactive)
17,Cc1ccsc1/C=N/NC(=O)Cc1cc(=O)[nH][nH]1,93.6% (active)
18,COc1ccc(N(CC(=O)NCC2CCCO2)C(=O)CCC(=O)Nc2nccs2)c(OC)c1 (stereo not given),1.28% (inactive)
19,Cc1ccc(/C=C2\SC(=S)N(CCC(=O)Nc3ccc(O)cc3)C2=O)cc1,3.35% (inactive)
20,CCC(=C/c1sc2ccc3ccccc3c2[n+]1C)/C=C1\Sc2ccc3ccccc3c2N1C,-0.0609% (inactive)

row,Compound,inhibition
1,O=C(O)c1cccc(N2C(=O)Nc3ccccc3N2O)c1,-5.4% (inactive)
2,COc1ccc(NC(=O)c2cc(-c3ccc(C)cc3)on2)cc1,-0.468% (inactive)
3,COc1ccccc1-n1nnnc1S(=O)(=O)Cc1ccc(Cl)cc1,81.5% (active)
4,Cc1ccc([N+](=O)[O-])c(OCCCNCC(C)O)c1 (stereo not given),-0.0235% (inactive)
5,O=C(CN1CCc2cc3c(cc2C1)OCCCO3)Nc1ccccc1,1.99% (inactive)
6,CCc1cccc(C)c1NC(=O)COC(=O)CNC(=O)c1cccs1,-3.74% (inactive)
7,CN(C)c1ccc(C=NCCc2ccc(S(N)(=O)=O)cc2)cc1,-4.96% (inactive)
8,Cc1ccc(-c2noc(C3CCCN(C(=O)c4cccc(Cl)c4)C3)n2)o1 (stereo not given),1.61% (inactive)
9,COc1cc(C2C(C#N)=C(N)Oc3n[nH]c(-c4ccccn4)c32)cc(OC)c1OC (stereo not given),17.2% (inactive)
10,CCOC(=O)CSc1nc(C)c(Oc2ccc(Cl)cc2Cl)c(=O)[nH]1,1.85% (inactive)
11,CCOc1ccc(C(c2c(C)[nH][nH]c2=O)c2c(C)[nH][nH]c2=O)cc1OCC,98.1% (active)
12,CCOC(=O)Nc1sc(C(=O)N(C)C)c(C)c1C(=O)OCC,1.54% (inactive)
13,COc1cc(CC(=O)N/N=C/c2ccccc2)c([N+](=O)[O-])cc1OC,-1.27% (inactive)
14,O=C(c1[nH]ncc1-c1ccc(Cl)cc1)C1CO1 (stereo not given),33% (active)
15,COc1ccc(Nc2ncnc3ccc(Br)cc23)c(OC)c1,-1.95% (inactive)
16,Cc1ccc(Cl)cc1NC(=O)C1CCN(S(C)(=O)=O)CC1,4.05% (inactive)
17,CCCn1nc(C(=O)NNC(=O)CSCC(=O)Nc2cc(C)on2)c2ccccc2c1=O,1.67% (inactive)
18,CCCc1cc(=O)oc2c(C)c(OCC(=O)Nc3ccccn3)ccc12,0.212% (inactive)
19,COCCCC1CCN(C(=O)C2CCC(=O)N(C3CCCCCC3)C2)CC1 (stereo not given),-0.89% (inactive)
20,COc1ccc(C(=O)NNC(=S)NC(=O)c2ccccc2)cc1,7.5% (inactive)

row,Compound,inhibition
1,COc1ccccc1CC(=O)NCCc1c[nH]c2ccccc12,3.54% (inactive)
2,NNC(=O)C1CC(O)CN1S(=O)(=O)c1ccc(Cl)cc1 (stereo not given),0.0391% (inactive)
3,CCOC(=O)c1c(C)[nH]c(C)c1S(=O)(=O)N(C)CC(=O)Nc1ccccc1C,-2.47% (inactive)
4,COc1ccc(-c2ccc(CCC(=O)O)n2NC(=O)c2ccc(C(C)(C)C)cc2)cc1,3.63% (inactive)
5,O=C(CCCN1C(=O)/C(=C/c2cccs2)SC1=S)Nc1ccc(O)cc1,59% (active)
6,Cc1oc2cc(Br)c(O)c(Br)c2c1C(=O)c1ccccc1,12.7% (inactive)
7,CCOC(=O)C1=C(c2ccc(OC)cc2)C(=O)c2ccccc2C1=O,83.5% (active)
8,CCCc1[nH]nc2c1C(c1ccc(Br)s1)C(C#N)=C(N)O2 (stereo not given),56% (active)
9,CCc1cccc(NC(=O)CCC(=O)O)c1,-2.03% (inactive)
10,COc1ccccc1C(=O)NNC(=O)CCN1C(=O)/C(=C\c2ccccc2)SC1=S,1.3% (inactive)
11,O=C1c2oc3ccc(Br)cc3c(=O)c2C(c2cccc(F)c2)N1CCO (stereo not given),1.67% (inactive)
12,COCCN1CCN(C(=O)c2cc(COc3ccc(F)cc3Cl)on2)CC1,-1.15% (inactive)
13,CCCCCCCCCCOC(=O)Cn1c(COc2cccc(OC)c2)[n+](C)c2ccccc21,51.1% (active)
14,CCOC(=O)c1cc(NC(=O)c2ccc(Cl)cc2)c(=O)oc1-c1ccccc1,-0.694% (inactive)
15,O=C(CN1CCCC1)Nc1sc2c(c1C(=O)Nc1ccccc1)CCCC2,-1.42% (inactive)
16,CSc1ccc(S(=O)(=O)NCC(=O)OCC(=O)NC2(C#N)CCCCC2)cc1[N+](=O)[O-],1.65% (inactive)
17,CCOC(=O)C1=C(CC)OC(N)=C(C#N)C1c1ccc(F)cc1F (stereo not given),-3.52% (inactive)
18,O=C(CCc1nnc(CCCCc2ccccc2)o1)NC(c1cccnc1)C(F)(F)F (stereo not given),-3.54% (inactive)
19,C=CCN1C(=NC(=O)COc2ccccc2)SC2CS(=O)(=O)CC21 (stereo not given),-0.786% (inactive)
20,CC(C)C(C)NC(=O)COc1nc2ccccc2nc1N(C)C1CCCCC1 (stereo not given),-2.05% (inactive)
